Source: PubChem BioAssay
BioA inh – BioA (M. tuberculosis) enzyme inhibition; purified M. tuberculosis BioA enzyme, plate reader; inhibition, % at 9.99 µM; hit rate 0.096% among 360,000; AID 602481; in the data active = inhibition above about 40%; inconclusive = no clear call, values can overlap the other calls
RecA splice inh – inhibitors of M. tuberculosis RecA intein splicing | cell-free RecA intein splicing, fluorescence | P9WHJ3 | inhibition, % (concentration not given with the values) | AID 2221 | hit rate 0.75% among 290,000; in the data active = inhibition above about 30%; inconclusive = no clear call, values can overlap the other calls;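 note: 0% = vehicle wells and 100% = reference inhibitor control wells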
Y pestis TopoI – Y. pestis Topo-I inhibition via cleavage products; Y. pestis Topo-I cleavage product accumulation, plate reader; hit rate 0.064% among 360,000; activity, % at 10 µM; AID 504884; in the data active = activity above about 50%, passing the limit was not always enough; inconclusive = no clear call, values can overlap the other calls
UGM FP inh – Mtb UDP-galactopyranose mutase inhibition | P9WIQ1 | purified UGM, fluorescence polarization probe displacement | inhibition, % at 10 µM | hit rate 0.06% among 320,000 | AID 504406; in the data active = inhibition above about 10%, passing the limit was not always enough; inconclusive = no clear call, values can overlap the other calls
Target sequence (P9WIQ1 whole entry, looked up): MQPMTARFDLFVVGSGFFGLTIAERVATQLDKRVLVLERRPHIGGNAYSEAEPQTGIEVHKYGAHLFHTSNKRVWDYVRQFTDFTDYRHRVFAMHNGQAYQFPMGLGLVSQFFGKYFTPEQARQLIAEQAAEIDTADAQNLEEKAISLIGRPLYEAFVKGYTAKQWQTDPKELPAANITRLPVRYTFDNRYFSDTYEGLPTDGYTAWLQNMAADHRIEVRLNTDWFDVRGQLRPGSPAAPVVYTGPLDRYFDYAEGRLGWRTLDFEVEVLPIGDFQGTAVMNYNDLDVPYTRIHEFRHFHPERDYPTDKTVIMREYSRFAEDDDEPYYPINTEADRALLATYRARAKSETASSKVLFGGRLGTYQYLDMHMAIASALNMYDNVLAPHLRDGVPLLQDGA
FadD28 binding – inhibitors of Mycobacterium tuberculosis FadD28 bisubstrate binding; FadD28 bisubstrate probe binding, fluorescence polarization; inhibition, % at 12.5 µM; hit rate 0.22% among 360,000; AID 588549; in the data active = inhibition above about 8.5%, passing the limit was not always enough; inconclusive = no clear call, values can overlap the other calls
Rv3671c protease – inhibits the M. tuberculosis serine protease Rv3671c; inhibition, % at 5.96 µM; hit rate 0.048% among 320,000; in the data active = inhibition above about 38%;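 note: extracellular domain of Rv3671c used as enzyme; 0% = enzyme with DMSO and 100% = no enzyme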
* hit, by the source's call; ? = inconclusive; . = no result given. Hits are enriched below; roughly 0.82% of the tested compounds scored in any of these assays.

SMILES	BioA inh	RecA splice inh	Y pestis TopoI	UGM FP inh	FadD28 binding	Rv3671c protease
Cc1ccc(N2C(=O)c3cccc4c(N)ccc(c34)C2=O)c2cccnc12	-2.4	-9.6	2.2	7.2	0.2	-21.1
O=C(NCc1cccc(F)c1)c1cccc2c1C(=O)c1ccc(N3CCC(Cc4ccccc4)CC3)cc1S2(=O)=O	-1.4	.	12.0	22.0*	-2.9	-24.9
Cc1cc(C)n2nc(C(=O)Nc3cccc(S(=O)(=O)N4CCCC4)c3)nc2n1	.	-1.9	4.9	-2.1	-0.6	-11.2
O=C(NCCc1ccc(F)cc1)c1cccc2c1C(=O)c1ccc(N3CCC(Cc4ccccc4)CC3)cc1S2(=O)=O	-3.8	.	11.5	11.3*	1.1	-23.0
COc1ccc(-c2nc3c(c(=O)[nH]c(=O)n3Cc3ccccc3)n2C)cc1	.	-3.7	9.4	-2.2	-1.5	-3.1
O=C(NCC1CCCCC1)[C@@H]1N[C@@H]2c3ccc(C4=CCCC4)c(=O)n3C[C@@H]2[C@H]1CO	0.4	.	.	.	.	.
CCn1c(C)cc(/C=C2\NC(=O)N(CC(=O)Nc3cccc(C)c3)C2=O)c1C	-2.5	-1.4	-2.2	-0.9	10.3*	1.0
CSc1ncc(Cl)c(C(=O)Nc2nnc(SC/C=C/c3ccccc3)s2)n1	1.5	-2.4	4.4	-0.3	15.1*	-8.3
Oc1ccc(-c2sc(Nc3ccccc3)n[n+]2-c2ccc(F)cc2)cc1	-1.0	-0.6	-2.6	-2.2	-1.1	-1.1
COc1cccc2c1C(=O)c1c(O)c3c(c(O)c1C2=O)C[C@@](O)(C(=O)CO)C[C@@H]3O[C@H]1C[C@H](N)[C@H](O)[C@H](C)O1	-41.7	-7.8	-31.5	39.9*	63.4*	30.3
CN(C)C(=O)C[C@@H]1CC[C@@H]2[C@H](COC[C@H](O)CN2Cc2ccc(C(F)(F)F)cc2)O1	-1.0	.	.	.	.	.
S=C(NCc1ccccc1)NCc1cccc(CNC(=S)NCc2ccccc2)c1	3.2	6.8	12.9	1.0	24.9*	-87.2
O=S(=O)(Nc1ccc(NS(=O)(=O)c2ccccc2)c2ccccc12)c1ccccc1	-4.5	.	1.2	.	4.7	.
CC1(c2ccc(OC(F)F)cc2)NC(=O)N(CC(=O)Nc2ccc3[nH]c(=O)[nH]c3c2)C1=O (centres undefined)	1.0	-6.6	-3.0	-0.5	11.8*	-2.1
Cc1[nH][nH]c(=O)c1C(c1ccccc1[N+](=O)[O-])C(C#N)C#N (centres undefined)	0.6	69.5*	-12.4	1.5	-2.1	-7.8
O=C(O)c1ccccc1-c1ccc(/C=c2\sc3nc4cc(Br)cnc4n3c2=O)o1	-0.2	-12.2	-4.0	-1.9	23.7*	5.9
O=C1NC(Cc2ccccc2)c2nc3ccc(F)cc3c(=O)n2-c2cc3ccccc3cc21 (centres undefined)	-1.8	.	66.0*	.	-0.7	.
COc1[nH]c(/N=C/c2ccccc2)c(C#N)c1C#N	.	-7.9	3.3	9.0	27.6*	15.8
COc1ccc(CN(Cc2cccn2C)C(=O)c2cc3cc(OC)ccc3[nH]2)cc1	-0.1	2.7	51.1*	0.7	0.5	-13.3
O=C1NC(=S)SC1=Cc1cc(Br)ccc1O	.	.	-2.3	.	11.6*	.
Cc1ccc(S(=O)(=O)NCC[C@@H]2CC[C@H](NC(=O)NC(C)C)[C@H](CO)O2)cc1	-2.3	.	.	.	.	.
C[C@@H]1CCCCO[C@@H](CN(C)C(=O)c2ccccc2)[C@H](C)CN([C@H](C)CO)C(=O)c2cc(NS(=O)(=O)c3cccs3)ccc2O1	1.0	.	.	.	.	.
O=C(O)c1cc(O)c2c(c1)[C@H]([C@H]1c3cc(C(=O)O)cc(O)c3C(=O)c3c(O[C@@H]4O[C@H](CO)[C@@H](O)[C@H](O)[C@H]4O)cccc31)c1cccc(OC3O[C@H](CO)[C@@H](O)[C@H](O)[C@H]3O)c1C2=O (some centres undefined)	2.9	-2.9	-30.2	2.6	29.2*	75.2*
CCOc1ccc2c(ccc(/C=C/c3cc(C)c4cccnc4c3O)[n+]2C)c1	.	.	-41.7	.	15.8*	.
COc1ccc(NC(=O)N(C)C[C@@H]2Oc3ccc(NC(=O)CCC(F)(F)F)cc3CC(=O)N([C@@H](C)CO)C[C@@H]2C)cc1	0.4	.	.	.	.	.
Cc1cc(O)ccc1Nc1nc(-c2cccs2)cs1	.	30.3*	4.3	3.7	-0.6	6.9
CCOC(=O)CNC(=O)/C=C/c1ccc2c(c1)OCO2	.	-1.3	-7.9	1.8	-0.8	-15.6
